Screening data from PubChem.
ALOX12 inh: Primary qHTS assay for inhibitors of human arachidonate 12S-lipoxygenase (ALOX12): Round 2; Polyunsaturated fatty acid lipoxygenase ALOX12 (Homo sapiens), P18054; purified 12hLO, xylenol orange hydroperoxide absorbance; Potency, µM (doses to about 108 µM), for inactives: at the top dose activity change, negative = inhibition, usual class: inhibitors; hit rate 1.1% among 580,000; AID 1671190, 2021; further: potency means the concentration at half of the fitted maximal effect; on the % scale 0 is the no-effect control and ±100 the full control effect
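Purified human 12hLO (150 nM final) in 25 mM Hepes, 0.01% Triton X-100, pH 7.0 was preincubated 15 min at room temperature with compound. Then 40 uM arachidonic acid was added, 30 min. Hydroperoxide was read by Fe-XO absorbance ratio 573/405 nm.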
TSG101-PTAP inh: qHTS Assay for Iinhibitors of HIV-1 Budding by Blocking the Interaction of PTAP/TSG101; Tumor susceptibility gene 101 protein (Homo sapiens), Q99816; Fluorescence polarization, FITC-PTAP peptide / Tsg101 binding; Potency, µM (top dose mostly 115 µM), for inactives: at the highest dose activity change, negative = inhibition, usual class: inhibitors; 340,000 tested, under 10 active; AID 493005, 2010; active means well fitted inhibition curve with a large enough effect in the main read-out, with a control signal flat, not every such curve was filed as active; inconclusive means small, poorly fitted or top-dose-only effect, or effect the other way, or a change in a side signal; inactive means no such curve, though single readings can be large or run the other way; further: potency means the concentration at half of the fitted maximal effect; % of control where 0% means no effect
Target sequence (Q99816 whole entry, looked up): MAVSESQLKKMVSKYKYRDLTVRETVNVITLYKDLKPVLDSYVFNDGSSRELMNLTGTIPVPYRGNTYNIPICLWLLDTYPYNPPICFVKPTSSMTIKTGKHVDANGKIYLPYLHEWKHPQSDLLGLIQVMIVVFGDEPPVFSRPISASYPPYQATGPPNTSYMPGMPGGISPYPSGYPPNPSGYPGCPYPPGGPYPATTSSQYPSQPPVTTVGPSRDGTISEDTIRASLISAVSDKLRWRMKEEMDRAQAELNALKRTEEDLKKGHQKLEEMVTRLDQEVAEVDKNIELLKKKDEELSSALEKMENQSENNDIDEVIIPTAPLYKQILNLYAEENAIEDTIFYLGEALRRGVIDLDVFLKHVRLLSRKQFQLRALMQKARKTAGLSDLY
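FP read-out: FITC-PTAP peptide, 50 nM final, binding Tsg101 binding domain, 10 uM final; 20 min, r.t.; 10 mM HEPES pH 7.5, 0.15 M NaCl, 0.01% Tween 20, 3 mM EDTA, 0.1 mM TCEP.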
Vif-A3G inh: qHTS for Inhibitors of Vif-A3G Interactions: qHTS. DNA dC->dU-editing enzyme APOBEC-3G (Homo sapiens), Q9HC16. hit rate 0.076% among 410,000. AID 602310, 2012. Potency, µM (top dose mostly 46.1 µM), for inactives: at the highest dose activity, negative = active, hits mostly inhibitors. HeLa A3G-eYFP + Vif (tagged APOBEC3G with the HIV-1 protein that degrades it), YFP fluorescence, overnight; further: potency means the concentration at half of the fitted maximal effect; on the % scale 0 is the no-effect control and ±100 the full control effect; nearly all actives have a fitted effect of over 60% in size
Target sequence (Q9HC16 whole entry, looked up): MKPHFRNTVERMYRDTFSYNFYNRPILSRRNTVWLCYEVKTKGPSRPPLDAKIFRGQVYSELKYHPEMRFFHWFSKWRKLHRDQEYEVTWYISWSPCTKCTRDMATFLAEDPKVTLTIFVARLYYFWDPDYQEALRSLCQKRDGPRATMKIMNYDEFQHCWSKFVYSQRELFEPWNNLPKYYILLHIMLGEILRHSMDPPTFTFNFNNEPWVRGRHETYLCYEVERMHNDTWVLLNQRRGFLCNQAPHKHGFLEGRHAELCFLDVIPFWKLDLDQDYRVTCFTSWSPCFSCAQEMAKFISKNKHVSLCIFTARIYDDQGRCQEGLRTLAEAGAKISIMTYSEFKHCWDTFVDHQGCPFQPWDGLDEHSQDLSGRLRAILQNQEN
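Read-out is eYFP fluorescence (Ex 488/Em 500-530) from Vif-expressing HeLa A3G-eYFP cells; more signal means A3G escaped Vif-mediated degradation. Cells plated overnight, compound pinned in, incubated overnight at 37 deg C.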
pAkt inh: HTS Assay for Inhibitors of Akt Phophorylation: Primary Screen; Neuro2A IGF-stimulated pAkt S473 HTRF, 20 min; stronger effect = lower value; activity change, % for hits at 50 µM; hit rate 0.32% among 360,000; AID 651550, 2012; in the data active means activity change below about -80%; inconclusive means mostly about -51% to -80%; further: on the % scale 0 is the no-effect control and ±100 the full control effect
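Single-point screen (50 µM final compound) in Neuro2A cells stimulated 20 min with 6 nM IGF at 37 deg C. After lysis, Ser473-phosphorylated Akt read by HTRF (ex 330 nm, em 615/665 nm) as the 665/615 ratio.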
Vif-A3F inh: qHTS for Inhibitors of Vif-A3F Interactions: qHTS | hit rate 0.2% among 390,000 | Potency, µM (titrated, usually from 46.1 µM), without a hit: at the highest dose activity, negative = active | HeLa A3F-eYFP + Vif (tagged APOBEC3F with the HIV-1 protein that degrades it), YFP fluorescence increase; further: potency means the concentration at half of the fitted maximal effect; % of control where 0% means no effect; nearly all actives have a fitted effect of over 65% in size
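HeLa cells stably expressing Vif plus C-terminally eYFP-tagged A3F were seeded, incubated overnight at 37 deg C, dosed with compound, incubated overnight again at 37 deg C. Yellow fluorescence (Ex 488/Em 500-530) reported blocked Vif-mediated A3F-eYFP degradation.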
S-ASM inh: Inhibitors of Secretory Acid Sphingomyelinase (S-ASM): qHTS | placental ASM, HMU-PC fluorogenic substrate, 60 min | hit rate 0.006% among 340,000 | AID 504937, 2011 | Potency, µM (top dose mostly 57.5 µM), for the others: at the highest dose activity change, negative = inhibition, most hits filed as inhibitors | Sphingomyelin phosphodiesterase (Homo sapiens), P17405; further: potency means the concentration at half of the fitted maximal effect
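Fluorogenic HMU-PC substrate (9 uM final) is turned over by placental ASM in 60 min at 37 C after a 10 min compound preincubation. Reaction ended by alkaline stop (pH 10), with fluorescence read at 386/447 nm.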
An asterisk follows results filed as active; i = inactive; ? = inconclusive; . = no result given; ! = not active in a repeat; [ ] = dose if it differs, or a comment. Compounds with a hit are over-represented: about 1.4% of the library has one in this group of screens. Unless noted, the call rests on the fitted dose curve; in most records, active means well fitted curve in the direction sought with a large enough effect; inconclusive means small, poorly fitted or top-dose-only effect, or another doubt; inactive means no such curve, though single readings can be large; an effect the other way counts as inactive or inconclusive.

SMILES	ALOX12 inh	TSG101-PTAP inh	Vif-A3G inh	pAkt inh	Vif-A3F inh	S-ASM inh
Cc1nc2c(ccc3c(C)c(C)[nH]c32)s1	28µM*	.	.	.	.	.
COc1ccc(-c2nc3cc(NC(=O)CCc4ccccc4)ccc3o2)cc1	17%	.	.	.	.	.
Cc1cccnc1NC(=S)Nc1ccc(F)cc1F	16µM*	2%	-4%	i	?	3%
Cc1ccc(C(=O)NC2CCCCCC2)o1	0%	-2%	-1%	-140%*	6%	3%
COc1ccccc1CCN[C@H]1CS(=O)(=O)C[C@@H]1S(=O)(=O)c1ccc(F)cc1	-19%	.	.	.	.	.
CCOCC1(C)COc2ccc(C(=O)Nc3ccccn3)cc2N1 (stereo not drawn)	52%[176 µM]	.	.	.	.	.
CCc1nnc(NS(=O)(=O)c2ccc(NC(=S)NC(=O)c3ccc(OC)c(OC)c3)cc2)s1	8.9µM*	0%	-2%	i	1%	-9%
O=C(CN1C(=O)COc2ccccc21)N1CCc2ccccc21	-27%	-4%	0%	-107%*	3%	10%
Cc1ccc(C(=O)NCCN2CCC(n3c(=O)[nH]c4ccccc43)CC2)cc1	?	.	.	i	.	.
COc1ccc(C2(CNC(=O)c3cc(OC)c(OC)c(OC)c3)CCCC2)cc1OC	-2%	0%	-8%	i	7%	-2%
Cc1ccc2c(c1)N(CC(=O)N1CCCc3ccccc31)C(=O)CO2	14%	-1%	0%	i	1%	4%
O=C(Nn1cnnc1)c1cc2cc(Br)ccc2oc1=O	-4%	-5%	2%	-93%*	-12%	2%
COc1cc(OC)cc(C(=O)NC(=S)N2CCCCCC2)c1	-18%	3%	2%	i	-12%	6%
CCCC(=O)Nc1ccccc1C(C)CC (stereo not drawn)	54%	.	.	.	.	.
Cc1ccc(-c2nc3cccc(C)n3c2Nc2ccc3c(c2)OCO3)o1	?	.	-11%	.	?	.
CC(C)Oc1cccc(C(=O)NC(=S)Nc2ccc3c4c(cccc24)CC3)c1	18µM*	4%	-10%	i	-8%	-3%
NC(=O)Cc1csc(NC(=O)CCc2ncc(-c3ccc(F)cc3)o2)n1	37%	.	.	.	.	.
O=C(Nc1ccc2ncccc2c1)c1ccccc1	?	-6%	-1%	i	0%	7%
CCOC(=O)c1c(NC(=O)C[n+]2ccc(Cc3ccccc3)cc2)sc(C)c1C	45µM*	-1%	1%	i	3%	?
CCOc1ccc(CN(C)CC(=O)NC(=O)NCc2ccccc2)cc1	-2%	.	.	.	.	.
COc1ccc(C2Cn3nnc(C(=O)N4CCN(C(=O)c5sccc5C)CC4)c3CO2)cc1 (stereo not drawn)	-8%	.	.	.	.	.
OCCN(CCO)c1nc(N2CCCCC2)c2nc(N(CCO)CCO)nc(N3CCCCC3)c2n1	45µM*!	?	-9%	.	?	i
CN1C(=O)C2(c3ccccc31)C1CCCC=C1C(C#N)=C(N)C2(C#N)C#N (stereo not drawn)	45µM*	-1%	-4%	i	-2%	-1%
O=C(Cc1cccc2ccccc12)N/N=C/c1ccc(Sc2nc3ccccc3s2)o1	0%	-9%	-18%	-112%*	8%	-10%
CCS(=O)(=O)c1ccc2oc(Nc3ccc(OC(F)(F)F)cc3)nc2c1	7%	.	.	.	.	.
SMILES	ALOX12 inh	TSG101-PTAP inh	Vif-A3G inh	pAkt inh	Vif-A3F inh	S-ASM inh
O=S(=O)(O)c1cc(O)c(N=Nc2ccc(O)cc2O)c2ccccc12	8.9µM*	-16%	1%	i	2%	-8%
Cc1ccc(S(=O)(=O)/N=C2/NC(=O)/C(=C\c3cc(Br)cc(Br)c3O)S2)cc1	.	20%	-10%	i	?	2%
CCn1c(NCc2ccc3c(c2)OCO3)nc2ccccc21	-1%	-2%	0%	-106%*	-3%	4%
O=C(Nc1ccc(N2CCCC2)cc1)c1ccccc1F	-13%	-4%	-5%	-85%*	-9%	-4%
c1ccc2c(c1)Cc1cc3ccccc3nc1-2	?	-2%	?	i	10µM*	-2%
Cn1ccc2cc(S(=O)(=O)N3CCC(C(=O)N4CCC5(CC4)OCCO5)CC3)ccc21	-28%	.	.	.	.	.
CCOc1cc(CNc2ncc(-c3ccc(OC)cc3)n2C)ccc1O	1µM*	-1%	-12%	i	6%	4%
O=C(Nc1ccc(OC(F)(F)F)cc1)C(Cc1ccccc1)C(=O)Nc1ccc(OC(F)(F)F)cc1	-28%	.	.	.	.	.
COc1ccc(-c2cc(-c3n[nH]c(=S)n3-c3cccc4ccccc34)[nH]n2)cc1	?	-1%	-14%	i	3%	-16%
COc1cccc(C(=O)N(Cc2nc(-c3ccc(C)cc3)no2)C(C)C)c1	-23%	-4%	1%	-100%*	-8%	-5%
C=CCN=c1scc(-c2ccco2)n1/N=C/c1ccc(O)c(O)c1O	18µM*	-1%	-8%	i	?	-1%
Cc1nonc1NC(=O)c1ccc(Cl)c(S(=O)(=O)N2CCCCC2)c1	?	-3%	9%	-98%*	7%	-1%
CN(C)Cc1ccc(-c2cc(-c3ccncc3)c3cncn3c2)cc1	3%[176 µM]	.	.	.	.	.
CCn1ccc(C(=O)N2CCCN(c3cc(-c4ccc(OC)cc4)[nH]n3)CC2)n1	87%	.	.	.	.	.
CCC/C=N/NC(=O)c1[nH]c2c([N+](=O)[O-])cccc2c1C	-3%	-1%	7.1µM*	i	9%	-2%
Cc1ccc(-n2c(C)cc(/C=N/NC(N)=S)c2C)cc1	45µM*	-5%	-7%	i	6%	0%
C=C(C)[C@@H]1CCC2(C(=O)OC)CC[C@]3(C)C(CCC4[C@@]5(C)C/C(=C\c6ccccc6)C(=O)C(C)(C)C5CC[C@]43C)C12 (stereo partly drawn)	-1%	.	.	.	.	.
N#Cc1c(SCC(=O)Nc2nc3ccccc3s2)sc2c(O)cc(=O)[nH]c12	?	-4%	-1%	i	-3%	-15%
C=CCn1c(-c2cccc(Cl)c2)n[nH]c1=S	?	0%	-7%	-109%*	5%	-3%
Cc1ccc(CN[C@@H]2CO[C@H](CNS(=O)(=O)c3ccc(C)cc3)[C@H]2O)cc1	28µM*	.	.	.	.	.
COc1cc(/C=N/n2c(-c3ccccc3)n[nH]c2=S)cc(OC)c1OC	28µM*	-2%	?	i	-1%	2%
O=C(NC1(O)C(=O)c2ccccc2C1=O)c1c(Cl)cccc1Cl	?	-9%	-1%	i	-21%	11%
O=c1[nH]c(C2CCCN(Cc3cccc(-c4ccsc4)c3)C2)nc2ccc(F)cc12 (stereo not drawn)	25µM*!	.	.	.	.	.
